The results in this text go back to PubChem BioAssay AID743468 (Broad Institute, 2014).

The other results are listed elsewhere or left out. The source made the active and inactive calls.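 How the source made its calls: active means fitted curve reaching a 40% PDK4 expression rise at or below the top valid tested dose; inconclusive means no clear call, values can overlap the other calls; inactive means the rest, including shifts the wrong way.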

A short description of this test: change in PGC-1a target gene PDK4 expression, dose response, C2C12 myotubes, RT-qPCR, cherry-pick (AID 743468). The note with it: PGC-1a adenovirus, PDK4 mRNA qPCR; series mostly up to 19.5 µM.

`N#Cc1ccc(-c2ccc(C3[C@@H]4CN(S(=O)(=O)c5ccc(F)cc5)C[C@H]3N4)cc2)cc1` (stereo partly specified): the result was inactive.
